Each structure is given as a SMILES string. Inconclusive results are not listed. Active and inactive are the calls of the source. Rule for the calls: active = hit-call score of the fitted dose curve at least 0.9, where 1 is the maximum; inconclusive = response in the unintended direction; inactive = score below 0.9.

Assay [1] concerns the target rat Adrenergic Receptor, Beta (Adrb), Non-selective Binding, Adrb1 (gene 24925) (UniProt P18090). Put plainly: NVS_GPCR_rAdrb_NonSelective: NovaScreen (NVS) G Protein-Coupled Receptor Assay for rat Adrenergic Receptor, Beta (Adrb), Non-selective Binding (AID 2283298). The essentials:
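Rat cortical membranes incubated 1 h with beta-adrenergic radioligand and test chemical; bound ligand measured by filtration and scintillation counting. Screen at 25 uM duplicate, then concentration series with 50 uM maximum; loss of signal versus DMSO.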

The target in assay [2] is mouse Cholecystokinin, CCK1 Receptor (CCKA), Cckar (gene 12425) (UniProt O08786). Put plainly: NVS_GPCR_mCCKAPeripheral: NovaScreen (NVS) G Protein-Coupled Receptor Assay for mouse Cholecystokinin, CCK1 Receptor (CCKA) (AID 2283285). The essentials:
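Chemicals were first screened in duplicate at 25 uM, with those meeting threshold (e.g., 30% inhibition) retested in singleton concentration series to 50 uM maximum. Binding of radioligand to mouse pancreatic membranes was read after 2 h by filtration and scintillation counting.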

Assay [3] deals with human Opioid Receptor Mu (Opiate Mu), OPRM1 (gene 4988) (UniProt P35372). The assay can be described thus: NVS_GPCR_hOpiate_mu: NovaScreen (NVS) G Protein-Coupled Receptor Assay for human Opioid Receptor Mu (Opiate Mu) (AID 2283290).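 Note: hits lower bound tracer signal versus DMSO meaning displacement of the ligand.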 Summed up: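 Primary screen in duplicate at 25 uM, with actives followed in concentration series. CHO-derived receptor membranes, cell-free; bound radioligand read by scintillation counting after filtration at 2.5 h, decrease scored against DMSO.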
Chain of human Opioid Receptor Mu (Opiate Mu), OPRM1 (gene 4988) (P35372 whole entry, looked up): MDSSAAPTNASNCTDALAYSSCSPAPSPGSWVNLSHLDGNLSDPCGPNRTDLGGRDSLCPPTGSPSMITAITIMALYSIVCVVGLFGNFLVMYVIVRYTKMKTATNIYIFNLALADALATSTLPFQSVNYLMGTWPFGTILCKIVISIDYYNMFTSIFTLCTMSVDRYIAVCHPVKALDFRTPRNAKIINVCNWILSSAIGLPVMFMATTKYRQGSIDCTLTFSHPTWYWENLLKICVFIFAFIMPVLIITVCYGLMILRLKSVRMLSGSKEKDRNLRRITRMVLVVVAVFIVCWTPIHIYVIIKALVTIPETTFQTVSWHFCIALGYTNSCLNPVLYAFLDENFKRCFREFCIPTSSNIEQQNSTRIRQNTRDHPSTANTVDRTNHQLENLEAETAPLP

Assay [4] concerns the target mouse Cholecystokinin, CCK2 Receptor (CCKB), Cckbr (gene 12426) (UniProt P56481). Put plainly: NVS_GPCR_mCKKBCentral: NovaScreen (NVS) G Protein-Coupled Receptor Assay for mouse Cholecystokinin, CCK2 Receptor (CCKB) (AID 2283293). Summed up: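 Mouse forebrain membrane preparation incubated 2 h with chemical and radioligand; bound radioactivity counted after filtration. Single-concentration duplicate screen at 25 uM, then concentration series to 50 uM max for hits, DMSO as baseline.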

In assay [5] the target is rat Serotonin, 5-Hydroxytryptamine Receptor (5HT), Non-Selective Binding, Htr1a (gene 24473) (UniProt P19327). The assay can be described thus: NVS_GPCR_r5HT_NonSelective: NovaScreen (NVS) G Protein-Coupled Receptor Assay for rat Serotonin, 5-Hydroxytryptamine Receptor (5HT), Non-Selective Binding (AID 2283295). The essentials: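 Rat cortex membrane preparation incubated 1 h with radioligand and test chemical; bound radioactivity counted after filtration. Screening began in duplicate at 25 uM with concentration-series follow-up; fitting relative to DMSO.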
Chain of rat Serotonin, 5-Hydroxytryptamine Receptor (5HT), Non-Selective Binding, Htr1a (gene 24473) (P19327 whole entry, looked up): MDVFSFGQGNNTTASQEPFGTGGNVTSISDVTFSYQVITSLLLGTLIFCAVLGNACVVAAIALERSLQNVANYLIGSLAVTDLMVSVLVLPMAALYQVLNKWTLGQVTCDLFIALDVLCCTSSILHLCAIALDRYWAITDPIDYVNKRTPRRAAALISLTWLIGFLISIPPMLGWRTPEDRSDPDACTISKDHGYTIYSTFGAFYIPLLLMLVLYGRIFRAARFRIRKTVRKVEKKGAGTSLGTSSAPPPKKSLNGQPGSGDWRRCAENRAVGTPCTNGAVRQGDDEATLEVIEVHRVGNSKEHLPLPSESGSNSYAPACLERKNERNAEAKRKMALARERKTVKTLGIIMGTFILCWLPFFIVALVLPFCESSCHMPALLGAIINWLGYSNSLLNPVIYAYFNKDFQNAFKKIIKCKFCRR

Assay [6] has as its target human Neurotensin Receptor (NTS), NTSR1 (gene 4923) (UniProt P30989). Put plainly: NVS_GPCR_hNTS: NovaScreen (NVS) G Protein-Coupled Receptor Assay for human Neurotensin Receptor (NTS) (AID 2283279). The essentials: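 Compounds competed with a radiolabelled ligand for binding to CHO-derived human neurotensin receptor; bound signal counted after filtration, 1 h. Screened first at a single concentration of 25 uM in duplicate, then concentration series to 50 uM maximum for actives.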

For assay [7], the target named is human Vasopressin 1A Receptor (V1A), AVPR1A (gene 552) (UniProt P37288). Put plainly: NVS_GPCR_hV1A: NovaScreen (NVS) G Protein-Coupled Receptor Assay for human Vasopressin 1A Receptor (V1A) (AID 2283284). The essentials: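 Single-concentration duplicate screen at 25 uM, with concentration-response follow-up (top 50 uM) for actives. The assay measured displacement of a radioligand from human platelet-derived receptor after 1.5 h, detected by filtration and scintillation counting.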

Assay [8] concerns the target human Purinergic Receptor P2Y, P2RY1 (gene 5028) (UniProt P47900). Put plainly: NVS_GPCR_hPY2: NovaScreen (NVS) G Protein-Coupled Receptor Assay for human Purinergic Receptor P2Y (AID 2283281). The essentials: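 Filtration scintillation readout of radioligand displacement on U937 extract, measured 1 h post-dosing. Single 25 uM duplicate screen, then singleton concentration series to 50 uM for chemicals passing threshold; DMSO as baseline.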

For assay [9], the target named is human Opioid Receptor Delta 1 (Opiate D1), OPRD1 (gene 4985) (UniProt P41143). The assay can be described thus: NVS_GPCR_hOpiate_D1: NovaScreen (NVS) G Protein-Coupled Receptor Assay for human Opioid Receptor Delta 1 (Opiate D1) (AID 2283280). The essentials: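 Membrane preparations from CHO cells bearing the human receptor were incubated 1 h with test chemical, and bound radioligand was counted after filtration. Actives from 25 uM duplicate screening were retested in concentration-response.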
Chain of human Opioid Receptor Delta 1 (Opiate D1), OPRD1 (gene 4985) (P41143 whole entry, looked up): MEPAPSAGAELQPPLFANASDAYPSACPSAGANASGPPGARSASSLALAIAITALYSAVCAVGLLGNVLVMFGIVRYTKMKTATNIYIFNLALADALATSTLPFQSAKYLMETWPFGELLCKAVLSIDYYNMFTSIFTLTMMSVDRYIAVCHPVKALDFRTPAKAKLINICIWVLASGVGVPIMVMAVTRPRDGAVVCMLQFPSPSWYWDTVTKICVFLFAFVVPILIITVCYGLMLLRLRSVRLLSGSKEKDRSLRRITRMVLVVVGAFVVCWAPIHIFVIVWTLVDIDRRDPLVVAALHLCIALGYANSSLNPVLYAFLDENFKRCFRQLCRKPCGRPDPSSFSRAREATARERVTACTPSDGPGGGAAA

Assay [10] addresses human Thromboxane A2 Receptor (TXA2), TBXA2R (gene 6915) (UniProt P21731). The assay can be described thus: NVS_GPCR_hTXA2: NovaScreen (NVS) G Protein-Coupled Receptor Assay for human Thromboxane A2 Receptor (TXA2) (AID 2283282).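 Note: actives reduce bound radioligand signal relative to DMSO baseline.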 The essentials:
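Biochem binding, human platelets, cell-free; competitive radioligand displacement; 1 h; filter radiodetection. 25 uM duplicate primary, conc. series secondary; DMSO neg. ctrl.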

For assay [11], the target named is human Orphanin, Opioid Related Nociceptin Receptor 1 (ORL1), OPRL1 (gene 4987) (UniProt P41146). Put plainly: NVS_GPCR_hORL1: NovaScreen (NVS) G Protein-Coupled Receptor Assay for human Orphanin, Opioid Related Nociceptin Receptor 1 (ORL1) (AID 2283283). Summed up: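 Cell-free binding using HEK293-derived receptor protein: radioligand displacement measured by filter scintillation 1 hour after dosing. Primary testing at 25 uM in duplicate, followed by singleton concentration series up to 50 uM; DMSO served as negative control.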
Chain of human Orphanin, Opioid Related Nociceptin Receptor 1 (ORL1), OPRL1 (gene 4987) (P41146 whole entry, looked up): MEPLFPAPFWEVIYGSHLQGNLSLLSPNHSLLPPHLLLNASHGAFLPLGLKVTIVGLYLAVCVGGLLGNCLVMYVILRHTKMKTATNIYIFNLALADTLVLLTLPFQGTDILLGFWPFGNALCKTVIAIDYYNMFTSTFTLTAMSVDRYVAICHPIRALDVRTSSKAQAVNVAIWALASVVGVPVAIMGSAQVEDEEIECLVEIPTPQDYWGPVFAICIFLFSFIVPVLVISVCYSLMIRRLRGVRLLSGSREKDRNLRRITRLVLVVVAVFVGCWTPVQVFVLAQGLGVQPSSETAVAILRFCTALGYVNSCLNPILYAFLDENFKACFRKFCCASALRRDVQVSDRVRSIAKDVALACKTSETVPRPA

The test system of assay [12] is 5-hydroxytryptamine receptor 2C (pig). Put plainly: NVS_GPCR_p5HT2C: NovaScreen (NVS) G Protein-Coupled Receptor Assay for pig Serotonin, 5-Hydroxytryptamine Receptor 2C (5HT2C) (AID 2283288). Summed up: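 Radioligand displacement on membranes from pig choroid plexus, detected by filter scintillation counting after 1 h. Tested first at a single 25 uM in duplicate, then in concentration-response for actives; DMSO served as baseline.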

Assay [13] addresses rat Adrenergic, Alpha 1, Non-selective Receptor (Adra1), Adra1a (gene 29412) (UniProt P43140). The assay can be described thus: NVS_GPCR_rAdra1_NonSelective: NovaScreen (NVS) G Protein-Coupled Receptor Assay for rat Adrenergic, Alpha 1, Non-selective Receptor (Adra1) (AID 2283289). Summed up: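 Chemicals first screened in duplicate at 25 uM, then actives tested in concentration series up to 50 uM. Binding measured as displacement of radioligand from rat forebrain membrane receptors, 1 h, filtration with scintillation readout; DMSO baseline.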

Assay [14] concerns the target guinea pig Serotonin, 5-Hydroxytryptamine Receptor 4 (5HT4), HTR4 (gene 100135548) (UniProt O70528). The assay can be described thus: NVS_GPCR_g5HT4: NovaScreen (NVS) G Protein-Coupled Receptor Assay for guinea pig Serotonin, 5-Hydroxytryptamine Receptor 4 (5HT4) (AID 2283294). Summed up:
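Compounds first screened in duplicate at 25 uM, actives followed up in concentration series. Binding measured as displacement of specific radioligand from guinea pig striatal membranes, 1 h, filter-based scintillation read-out versus DMSO baseline.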

For assay [15], the system named is rat Adrenergic, Alpha 1B Receptor (Adra1B), gene 24173. Put plainly: NVS_GPCR_rAdra1B: NovaScreen (NVS) G Protein-Coupled Receptor Assay for rat Adrenergic, Alpha 1B Receptor (Adra1B) (AID 2283297). Summed up:
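Filter-binding radioligand competition on membranes from rat liver, read after 1 h by scintillation counting. Single-concentration duplicate screen at 25 uM, followed by concentration-response on actives, normalised to DMSO.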

Assay [16] concerns the target rat Adrenergic Receptor, Alpha 2 (Adra2), Non-selective Binding, Adra2a (gene 25083) (UniProt P22909). The assay can be described thus: NVS_GPCR_rAdra2_NonSelective: NovaScreen (NVS) G Protein-Coupled Receptor Assay for rat Adrenergic Receptor, Alpha 2 (Adra2), Non-selective Binding (AID 2283299). Summed up: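 Filter-based scintillation counting of radioligand binding to rat cortical membrane receptors, measured 1.25 hours post-dosing; loss of signal versus DMSO indicates displacement. Initial single-concentration duplicate at 25 uM, then concentration series.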

The target of assay [17] is rat Adrenergic, Alpha 1A Receptor (Adra1A), Adra1a (gene 29412) (UniProt P43140). Put plainly: NVS_GPCR_rAdra1A: NovaScreen (NVS) G Protein-Coupled Receptor Assay for rat Adrenergic, Alpha 1A Receptor (Adra1A) (AID 2283296). Summed up: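 Filter radiodetection after 1 h competitive binding on CEC-pretreated rat cortical membranes. Duplicate single-point screening at 25 uM; active chemicals retested across concentration series.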

Assay [18] concerns the target rat Serotonin, 5-Hydroxytryptamine Receptor 1 (5HT1), Non-Selective Binding, Htr1a (gene 24473) (UniProt P19327). The assay can be described thus: NVS_GPCR_r5HT1_NonSelective: NovaScreen (NVS) G Protein-Coupled Receptor Assay for rat Serotonin, 5-Hydroxytryptamine Receptor 1 (5HT1), Non-Selective Binding (AID 2283286). The essentials: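 Binding of a radioligand to rat cortex membranes is read by filtration and scintillation counting after 1 h. Compounds were screened at 25 uM in duplicate. Actives were then titrated to a top of 50 uM. DMSO is the baseline.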

Assay [19] addresses guinea pig Bradykinin Receptor B2 (BK2), BDKRB2 (gene 100135486) (UniProt O70526). The assay can be described thus: NVS_GPCR_gBK2: NovaScreen (NVS) G Protein-Coupled Receptor Assay for guinea pig Bradykinin Receptor B2 (BK2) (AID 2283292). Summed up:
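Guinea pig ileum membrane preparation incubated 1 h with radioligand and test chemical; bound counts measured after filtration. Primary duplicate screening at 25 uM, then singleton concentration series with a 50 uM top dose; DMSO as baseline.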

Chain of rat Adrenergic Receptor, Beta (Adrb), Non-selective Binding, Adrb1 (gene 24925) (P18090 whole entry, looked up): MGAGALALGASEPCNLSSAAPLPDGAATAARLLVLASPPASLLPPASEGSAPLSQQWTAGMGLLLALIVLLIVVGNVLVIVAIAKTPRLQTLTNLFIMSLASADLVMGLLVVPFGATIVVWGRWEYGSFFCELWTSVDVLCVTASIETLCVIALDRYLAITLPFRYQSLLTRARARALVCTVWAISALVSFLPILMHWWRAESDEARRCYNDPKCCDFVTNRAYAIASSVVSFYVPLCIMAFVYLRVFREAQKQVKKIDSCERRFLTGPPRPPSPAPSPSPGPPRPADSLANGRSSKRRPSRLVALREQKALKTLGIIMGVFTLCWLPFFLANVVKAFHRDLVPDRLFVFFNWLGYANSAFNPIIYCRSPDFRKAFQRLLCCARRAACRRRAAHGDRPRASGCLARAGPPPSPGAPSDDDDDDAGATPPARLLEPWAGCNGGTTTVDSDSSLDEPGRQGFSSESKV
Chain of human Purinergic Receptor P2Y, P2RY1 (gene 5028) (P47900 whole entry, looked up): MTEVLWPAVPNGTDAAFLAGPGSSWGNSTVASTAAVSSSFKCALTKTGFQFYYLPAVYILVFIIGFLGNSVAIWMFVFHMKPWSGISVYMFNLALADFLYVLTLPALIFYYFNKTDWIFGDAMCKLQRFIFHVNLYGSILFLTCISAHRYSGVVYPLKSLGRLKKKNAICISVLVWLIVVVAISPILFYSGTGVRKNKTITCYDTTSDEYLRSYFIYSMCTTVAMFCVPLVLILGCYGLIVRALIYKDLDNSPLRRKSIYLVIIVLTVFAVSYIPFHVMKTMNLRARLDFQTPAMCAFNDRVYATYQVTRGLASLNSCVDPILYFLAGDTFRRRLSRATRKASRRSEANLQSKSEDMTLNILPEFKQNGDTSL
Chain of human Thromboxane A2 Receptor (TXA2), TBXA2R (gene 6915) (P21731 whole entry, looked up): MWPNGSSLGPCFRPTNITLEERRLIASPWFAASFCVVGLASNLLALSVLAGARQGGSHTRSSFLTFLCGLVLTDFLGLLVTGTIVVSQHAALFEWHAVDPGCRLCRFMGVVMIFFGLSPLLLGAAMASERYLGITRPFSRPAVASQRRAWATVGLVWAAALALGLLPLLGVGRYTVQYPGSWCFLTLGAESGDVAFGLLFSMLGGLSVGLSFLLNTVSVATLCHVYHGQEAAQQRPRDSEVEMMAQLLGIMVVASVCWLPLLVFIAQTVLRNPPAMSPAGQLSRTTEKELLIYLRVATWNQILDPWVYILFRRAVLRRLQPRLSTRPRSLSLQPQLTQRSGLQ
Chain of human Neurotensin Receptor (NTS), NTSR1 (gene 4923) (P30989 whole entry, looked up): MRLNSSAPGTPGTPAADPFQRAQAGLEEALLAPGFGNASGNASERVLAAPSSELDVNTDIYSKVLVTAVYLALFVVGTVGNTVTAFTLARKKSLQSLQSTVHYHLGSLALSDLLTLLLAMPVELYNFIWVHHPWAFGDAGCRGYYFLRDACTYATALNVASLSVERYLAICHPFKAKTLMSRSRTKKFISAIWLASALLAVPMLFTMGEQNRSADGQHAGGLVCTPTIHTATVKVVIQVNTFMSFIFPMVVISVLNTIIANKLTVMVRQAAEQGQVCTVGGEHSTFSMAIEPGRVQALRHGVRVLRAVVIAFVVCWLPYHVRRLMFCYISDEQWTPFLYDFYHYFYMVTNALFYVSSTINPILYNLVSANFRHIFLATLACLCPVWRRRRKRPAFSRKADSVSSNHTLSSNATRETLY
Chain of guinea pig Serotonin, 5-Hydroxytryptamine Receptor 4 (5HT4), HTR4 (gene 100135548) (O70528 whole entry, looked up): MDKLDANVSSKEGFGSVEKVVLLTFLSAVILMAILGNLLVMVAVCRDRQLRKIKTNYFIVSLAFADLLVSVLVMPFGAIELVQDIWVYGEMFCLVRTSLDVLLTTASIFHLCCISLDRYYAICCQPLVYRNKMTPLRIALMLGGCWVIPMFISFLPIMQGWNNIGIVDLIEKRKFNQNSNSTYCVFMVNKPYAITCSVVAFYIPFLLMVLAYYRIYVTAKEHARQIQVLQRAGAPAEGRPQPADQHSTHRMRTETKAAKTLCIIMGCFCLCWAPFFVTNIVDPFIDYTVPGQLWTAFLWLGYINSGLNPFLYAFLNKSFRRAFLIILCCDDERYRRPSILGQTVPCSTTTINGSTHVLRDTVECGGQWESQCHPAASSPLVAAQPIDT
Chain of rat Adrenergic Receptor, Alpha 2 (Adra2), Non-selective Binding, Adra2a (gene 25083) (P22909 whole entry, looked up): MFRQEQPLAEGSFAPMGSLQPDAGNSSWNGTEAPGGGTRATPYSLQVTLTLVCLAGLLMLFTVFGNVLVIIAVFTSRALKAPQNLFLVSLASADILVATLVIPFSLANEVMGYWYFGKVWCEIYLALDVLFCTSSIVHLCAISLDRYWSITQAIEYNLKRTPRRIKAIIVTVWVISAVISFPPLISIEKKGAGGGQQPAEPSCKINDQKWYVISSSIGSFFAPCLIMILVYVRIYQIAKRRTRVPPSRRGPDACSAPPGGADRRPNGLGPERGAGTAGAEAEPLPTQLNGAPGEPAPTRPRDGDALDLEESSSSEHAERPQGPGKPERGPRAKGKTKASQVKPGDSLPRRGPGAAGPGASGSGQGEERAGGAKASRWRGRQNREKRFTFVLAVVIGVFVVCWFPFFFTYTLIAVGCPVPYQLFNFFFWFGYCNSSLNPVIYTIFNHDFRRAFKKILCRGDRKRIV
Chain of rat Adrenergic, Alpha 1, Non-selective Receptor (Adra1), Adra1a (gene 29412) (P43140 whole entry, looked up): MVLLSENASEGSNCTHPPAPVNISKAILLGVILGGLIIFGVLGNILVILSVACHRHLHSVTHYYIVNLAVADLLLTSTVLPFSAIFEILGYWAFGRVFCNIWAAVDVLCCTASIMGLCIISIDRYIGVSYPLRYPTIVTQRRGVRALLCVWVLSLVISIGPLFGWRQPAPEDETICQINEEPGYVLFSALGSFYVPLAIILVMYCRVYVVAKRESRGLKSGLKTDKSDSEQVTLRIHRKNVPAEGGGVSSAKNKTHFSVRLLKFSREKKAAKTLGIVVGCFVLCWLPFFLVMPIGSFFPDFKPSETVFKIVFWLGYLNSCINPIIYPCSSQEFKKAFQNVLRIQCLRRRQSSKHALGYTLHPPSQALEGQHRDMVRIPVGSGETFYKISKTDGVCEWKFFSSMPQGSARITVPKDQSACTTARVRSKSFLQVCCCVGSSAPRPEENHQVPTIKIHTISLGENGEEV
Chain of rat Serotonin, 5-Hydroxytryptamine Receptor 1 (5HT1), Non-Selective Binding, Htr1a (gene 24473) (P19327 whole entry, looked up): as the sequence (P19327 whole entry, looked up) above

With `CC(C)c1ccc(C(=O)N=C(N)N)cc1S(C)(=O)=O`, in assay [1], the compound was classed as inactive.
For `O=C(N[C@@H](Cc1ccccc1)[C@@H](O)C(=O)N1C[C@@H](O)[C@@H](O)C1)c1cc2cc(Cl)ccc2[nH]1`, the AC50 was 11.9 µM (active) in assay [2], 4.96 µM (active) in assay [3] and 8.74 µM (active) in assay [4]. The compound was called inactive in [5].
For the compound `Cc1cccc(C)c1O`, the compound was classed as inactive in [6] and in assay [7].
As for `CCCCCCCCCCCC(=O)OC`, the compound was called inactive in assay [8].
Take `CC=Cc1ccc(O)c(OC)c1`: the compound was called inactive in assay [3].
As to `CCCCC(CC)COC(=O)CC(C(=O)OCC(CC)CCCC)S(=O)(=O)O` (stereo not given), the concentration at half-maximal activity (AC50) was 10.3 µM (active) in assay [9]; 7.46 µM (active) in assay [8]; 8.9 µM (active) in assay [10]; 15.9 µM (active) in assay [11]; 32.4 µM (active) in [12]; 17 µM (active) in assay [13]. Further, the AC50 in assay [3] is 14.8 µM (active); in assay [14], 36 µM (active); in assay [5], 25 µM (active); in assay [15], 29.2 µM (active); in assay [16], 32.9 µM (active).
As for `CCOC(=O)CCC(=O)OCC`, the call in assay [8], in assay [11], in assay [12], in [3], in [17] and in assay [16] was inactive.
For `Cc1nc(-c2ccc3c(c2)CCN(CCC2CCC(NC(=O)/C=C/c4ccc(F)cc4)CC2)CC3)no1` (stereo not given), the call in [1] was inactive.
For the compound `Nc1ccccc1N`, the compound was called inactive in assay [18].
For `NCCO`, in assay [6], the AC50 was 37.9 µM (active). Besides, the compound was classed as inactive in [19].
Turning to `CCCCc1ccc2c(n1)[C@@H](c1ccc(OC)cc1C[C@H](C)C(=O)O)[C@H](C(=O)O)[C@H]2c1ccc2c(c1)OCO2`, in [4], the AC50 was 20 µM (active).
With `CC1(C)CC(N=C=O)CC(C)(CN=C=O)C1` (stereo not given), the compound was called inactive in [9].
As to `CC(=O)C(C)=CC1C(C)=CCCC1(C)C` (stereo not given), the call in assay [5] and in assay [1] was inactive.
As for `Cc1cccc(Nc2cc(Cl)nc(SCC(=O)O)n2)c1C`, the AC50 in assay [10] is 5.03 µM (active).
In the case of `Cc1c(C(=O)O)c(O)cc2c1C(=O)c1c(O)c([C@@H]3O[C@H](CO)[C@@H](O)[C@H](O)[C@H]3O)c(O)c(O)c1C2=O`, the compound was called inactive in assay [18].
`Oc1ccc2c(c1)OC[C@@H](N1CCC(O)(c3ccc(F)cc3)CC1)[C@H]2O`: the result in assay [12], in assay [13], in assay [3], in assay [14] and in assay [15] was inactive. Besides, in assay [1], the AC50 is 5.17 µM (active).
For the compound `CC1=C(/C=C/C(C)=C/C=C/C(C)=C/CO)C(C)(C)CCC1`, the compound was called inactive in assay [3] and in [5].
For the compound `C[Si]1(C)O[Si](C)(C)O[Si](C)(C)O[Si](C)(C)O1`, the result in [10] was inactive.

One may read the AC50 as the midpoint of the concentration-response curve, whichever way the signal moves.

These data come from PubChem BioAssay (EPA / NIEHS).
